Assay results reported in the supplement of paper PMC10849652.
About 8,800 targets were measured; listed, in parts, are those with a hit and a random draw of the rest. About 0.5% of all pairs of compound and target were hits.

What follows are targets tested with O=C(CCCCCCC(=O)Nc1ccccc1)NO [vorinostat] (assay: log2 fold change, soluble protein after heating vs DMSO (PISA); higher = thermal stabilisation; K562 lysate, 10 uM; active = over 0.2 and 3.5 SD of the protein, either way, in both replicates (recomputed)).
Method in brief: (§1)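 Following dounce homogenisation of K562 pellets in PBS pH 7.4 with 1 mM MgCl2, crude extract at 1 mg/mL protein was incubated for 30 min with 10 μM compound. Aliquots were then heated for 3 min over 48°C-58°C and pooled, NP-40 was added to 0.5% at 4°C, and soluble protein was recovered as the supernatant at 21,000xg for 90 min. Channel-sum-equalised TMTpro 16plex LC-MS/MS quantified this protein. Each value, from duplicates, is a log-two fold change in thermal stability relative to solvent controls.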

UniProt Q4ADV7, sequence (Q4ADV7 whole entry, looked up): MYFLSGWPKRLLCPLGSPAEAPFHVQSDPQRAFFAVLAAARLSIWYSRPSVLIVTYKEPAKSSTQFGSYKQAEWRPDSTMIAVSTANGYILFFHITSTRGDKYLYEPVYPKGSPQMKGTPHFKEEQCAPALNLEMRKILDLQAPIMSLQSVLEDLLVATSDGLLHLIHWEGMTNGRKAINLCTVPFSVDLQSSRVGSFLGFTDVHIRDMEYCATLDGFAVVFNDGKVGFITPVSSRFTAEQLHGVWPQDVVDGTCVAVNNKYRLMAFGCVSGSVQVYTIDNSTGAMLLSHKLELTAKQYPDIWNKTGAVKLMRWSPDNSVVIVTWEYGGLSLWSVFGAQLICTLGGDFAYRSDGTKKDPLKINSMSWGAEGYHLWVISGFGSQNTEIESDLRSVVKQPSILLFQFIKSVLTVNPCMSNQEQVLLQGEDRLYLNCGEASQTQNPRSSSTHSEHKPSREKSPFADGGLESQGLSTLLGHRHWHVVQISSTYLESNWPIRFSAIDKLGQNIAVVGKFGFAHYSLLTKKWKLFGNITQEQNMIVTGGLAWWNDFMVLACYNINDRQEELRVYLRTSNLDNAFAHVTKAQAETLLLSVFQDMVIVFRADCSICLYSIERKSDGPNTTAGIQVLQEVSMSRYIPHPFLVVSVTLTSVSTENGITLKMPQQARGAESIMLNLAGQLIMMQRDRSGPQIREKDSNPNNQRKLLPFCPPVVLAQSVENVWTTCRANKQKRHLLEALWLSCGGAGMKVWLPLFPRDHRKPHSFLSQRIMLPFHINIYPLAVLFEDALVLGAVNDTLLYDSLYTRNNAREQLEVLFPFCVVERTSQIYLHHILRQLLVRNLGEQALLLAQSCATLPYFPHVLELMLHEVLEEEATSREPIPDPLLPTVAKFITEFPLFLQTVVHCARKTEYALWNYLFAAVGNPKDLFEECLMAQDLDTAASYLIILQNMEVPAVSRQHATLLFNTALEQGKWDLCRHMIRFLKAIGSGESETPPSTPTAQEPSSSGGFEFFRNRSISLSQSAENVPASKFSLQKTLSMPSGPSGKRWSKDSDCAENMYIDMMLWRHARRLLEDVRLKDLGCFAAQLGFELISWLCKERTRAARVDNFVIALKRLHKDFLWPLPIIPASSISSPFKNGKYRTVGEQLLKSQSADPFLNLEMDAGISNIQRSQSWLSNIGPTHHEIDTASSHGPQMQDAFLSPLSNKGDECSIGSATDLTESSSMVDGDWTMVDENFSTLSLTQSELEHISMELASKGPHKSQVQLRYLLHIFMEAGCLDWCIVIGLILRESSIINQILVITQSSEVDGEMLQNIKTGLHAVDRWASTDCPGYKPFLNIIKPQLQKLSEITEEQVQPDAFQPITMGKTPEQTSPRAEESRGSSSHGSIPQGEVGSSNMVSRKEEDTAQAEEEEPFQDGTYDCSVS
UniProt Q8NC42, sequence (Q8NC42 whole entry, looked up): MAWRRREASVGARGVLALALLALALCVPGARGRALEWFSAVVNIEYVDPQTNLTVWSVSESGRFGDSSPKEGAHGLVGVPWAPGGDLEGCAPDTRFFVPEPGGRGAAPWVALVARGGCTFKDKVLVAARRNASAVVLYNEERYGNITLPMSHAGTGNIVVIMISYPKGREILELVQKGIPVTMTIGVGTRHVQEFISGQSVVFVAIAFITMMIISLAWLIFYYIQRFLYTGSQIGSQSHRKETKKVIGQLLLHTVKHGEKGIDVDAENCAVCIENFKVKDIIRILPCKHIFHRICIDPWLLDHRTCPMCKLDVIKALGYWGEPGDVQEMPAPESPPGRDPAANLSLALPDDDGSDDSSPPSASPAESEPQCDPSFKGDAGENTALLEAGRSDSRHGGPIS
UniProt Q8IYW5, sequence (Q8IYW5 whole entry, looked up): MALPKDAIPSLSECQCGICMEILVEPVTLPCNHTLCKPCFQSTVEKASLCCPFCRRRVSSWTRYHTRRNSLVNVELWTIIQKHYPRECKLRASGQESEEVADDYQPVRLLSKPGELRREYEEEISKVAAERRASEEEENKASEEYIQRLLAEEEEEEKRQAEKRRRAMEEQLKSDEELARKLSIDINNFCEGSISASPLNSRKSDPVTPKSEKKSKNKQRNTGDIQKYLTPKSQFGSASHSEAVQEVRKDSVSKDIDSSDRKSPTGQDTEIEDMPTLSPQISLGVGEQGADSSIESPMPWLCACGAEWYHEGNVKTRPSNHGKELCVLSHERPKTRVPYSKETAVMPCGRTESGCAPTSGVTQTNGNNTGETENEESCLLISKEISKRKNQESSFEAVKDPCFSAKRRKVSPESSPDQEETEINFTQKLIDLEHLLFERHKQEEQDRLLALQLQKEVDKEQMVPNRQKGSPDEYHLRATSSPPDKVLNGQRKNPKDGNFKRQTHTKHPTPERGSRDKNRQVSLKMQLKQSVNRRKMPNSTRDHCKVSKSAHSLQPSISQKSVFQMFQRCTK
UniProt Q15404, sequence (Q15404 whole entry, looked up): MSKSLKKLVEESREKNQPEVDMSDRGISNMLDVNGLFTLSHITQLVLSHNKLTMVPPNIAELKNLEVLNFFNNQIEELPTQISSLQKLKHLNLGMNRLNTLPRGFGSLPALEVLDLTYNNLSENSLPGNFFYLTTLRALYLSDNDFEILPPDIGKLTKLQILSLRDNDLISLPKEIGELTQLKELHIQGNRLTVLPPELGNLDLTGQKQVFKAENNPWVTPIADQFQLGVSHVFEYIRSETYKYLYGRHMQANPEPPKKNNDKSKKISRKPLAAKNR
UniProt Q9H1K0, sequence (Q9H1K0 whole entry, looked up): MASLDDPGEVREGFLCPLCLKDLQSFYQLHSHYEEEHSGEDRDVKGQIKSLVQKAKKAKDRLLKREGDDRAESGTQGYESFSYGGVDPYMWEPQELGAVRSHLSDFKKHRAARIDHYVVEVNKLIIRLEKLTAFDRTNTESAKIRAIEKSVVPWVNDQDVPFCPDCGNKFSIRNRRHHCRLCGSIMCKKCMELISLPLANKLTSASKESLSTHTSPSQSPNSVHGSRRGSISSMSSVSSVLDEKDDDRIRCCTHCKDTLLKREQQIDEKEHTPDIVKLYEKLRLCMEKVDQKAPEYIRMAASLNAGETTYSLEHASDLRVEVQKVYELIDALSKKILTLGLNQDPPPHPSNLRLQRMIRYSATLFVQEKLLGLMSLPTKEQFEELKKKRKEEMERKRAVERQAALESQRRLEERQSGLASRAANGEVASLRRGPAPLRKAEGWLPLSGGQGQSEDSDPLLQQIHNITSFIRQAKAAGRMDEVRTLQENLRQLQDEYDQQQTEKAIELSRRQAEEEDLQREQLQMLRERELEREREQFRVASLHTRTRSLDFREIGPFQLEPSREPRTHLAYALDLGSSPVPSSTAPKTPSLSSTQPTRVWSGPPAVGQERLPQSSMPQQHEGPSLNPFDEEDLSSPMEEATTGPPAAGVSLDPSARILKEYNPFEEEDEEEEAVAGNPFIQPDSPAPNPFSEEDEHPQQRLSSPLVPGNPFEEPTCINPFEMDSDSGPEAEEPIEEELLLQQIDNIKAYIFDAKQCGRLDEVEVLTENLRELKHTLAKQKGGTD
UniProt Q6NUQ1, sequence (Q6NUQ1 whole entry, looked up): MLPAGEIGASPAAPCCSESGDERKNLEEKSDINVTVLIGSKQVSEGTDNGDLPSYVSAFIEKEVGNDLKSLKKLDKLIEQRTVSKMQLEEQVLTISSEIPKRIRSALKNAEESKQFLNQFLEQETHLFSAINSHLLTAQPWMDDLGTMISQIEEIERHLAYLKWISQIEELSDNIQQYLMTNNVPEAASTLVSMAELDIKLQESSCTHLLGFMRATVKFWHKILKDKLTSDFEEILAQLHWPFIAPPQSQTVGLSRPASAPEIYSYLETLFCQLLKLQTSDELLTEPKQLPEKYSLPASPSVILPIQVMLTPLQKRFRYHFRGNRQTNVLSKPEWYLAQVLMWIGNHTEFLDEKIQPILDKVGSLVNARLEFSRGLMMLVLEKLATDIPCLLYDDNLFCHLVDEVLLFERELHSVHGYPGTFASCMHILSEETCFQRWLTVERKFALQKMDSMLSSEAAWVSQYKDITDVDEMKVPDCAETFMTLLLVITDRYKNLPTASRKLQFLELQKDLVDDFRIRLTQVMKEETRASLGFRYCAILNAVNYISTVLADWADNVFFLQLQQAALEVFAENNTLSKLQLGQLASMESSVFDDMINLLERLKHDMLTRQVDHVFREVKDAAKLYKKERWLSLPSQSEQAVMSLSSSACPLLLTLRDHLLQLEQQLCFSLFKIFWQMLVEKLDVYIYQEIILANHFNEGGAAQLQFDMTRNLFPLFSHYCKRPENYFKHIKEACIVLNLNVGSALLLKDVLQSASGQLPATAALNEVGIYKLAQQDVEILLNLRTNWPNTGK
UniProt Q15287, sequence (Q15287 whole entry, looked up): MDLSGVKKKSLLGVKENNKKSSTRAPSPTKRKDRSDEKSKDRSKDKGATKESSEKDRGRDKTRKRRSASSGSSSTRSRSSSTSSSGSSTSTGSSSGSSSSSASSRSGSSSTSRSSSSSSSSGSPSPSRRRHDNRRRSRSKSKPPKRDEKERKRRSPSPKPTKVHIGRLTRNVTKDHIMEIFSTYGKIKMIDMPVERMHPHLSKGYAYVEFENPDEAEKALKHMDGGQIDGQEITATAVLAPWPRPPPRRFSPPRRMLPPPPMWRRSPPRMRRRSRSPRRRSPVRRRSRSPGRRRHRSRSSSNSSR
UniProt Q96EE3, sequence (Q96EE3 whole entry, looked up): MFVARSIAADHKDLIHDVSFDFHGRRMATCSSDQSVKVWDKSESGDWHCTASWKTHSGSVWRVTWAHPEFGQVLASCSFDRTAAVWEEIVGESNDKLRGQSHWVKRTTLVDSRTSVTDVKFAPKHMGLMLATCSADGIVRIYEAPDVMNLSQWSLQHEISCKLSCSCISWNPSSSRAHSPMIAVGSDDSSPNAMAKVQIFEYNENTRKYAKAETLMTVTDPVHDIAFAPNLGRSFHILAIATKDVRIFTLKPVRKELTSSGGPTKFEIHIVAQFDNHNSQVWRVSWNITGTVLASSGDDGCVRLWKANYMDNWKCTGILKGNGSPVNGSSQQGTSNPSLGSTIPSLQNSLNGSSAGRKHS
UniProt P60059, sequence (P60059 whole entry, looked up): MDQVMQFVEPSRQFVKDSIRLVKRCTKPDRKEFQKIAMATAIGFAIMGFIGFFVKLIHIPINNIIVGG

log2 fold change, inactive:
RDH10 (UniProt Q8IZV5) -0.007
RNF168 (UniProt Q8IYW5) -0.313
SEH1L isoform 1 (UniProt Q96EE3) -0.001
RIC1 (UniProt Q4ADV7) -0.193
SDHA (UniProt P31040) 0.058
RIOK1 (UniProt Q9BRS2) -0.035
RNPS1 (UniProt Q15287) 0.02
RSU1 (UniProt Q15404) 0.15
RPL36AL (UniProt Q969Q0) 0.124
RNF149 (UniProt Q8NC42) 0.098
RNF170 (UniProt Q96K19) 0.004
RPS9 (UniProt P46781) 0.125
RBSN (UniProt Q9H1K0) 0.035

log2 fold change, active:
RINT1 (UniProt Q6NUQ1) -0.321
RPTOR (UniProt Q8N122) -0.337
RMI2 (UniProt Q96E14) -0.586

The targets below were run with O=C(O)c1ccc2c(c1)nc(Nc1cccc(Cl)c1)c1ccncc12 [silmitasertib] in the same assay as above.
Method in brief: as §1

log2 fold change, inactive:
RFC3 (UniProt P40938) 0.035
RNF2 (UniProt Q99496) 0.021
RAB6D (UniProt Q53S08) -0.02
RDH11 (UniProt Q8TC12) 0.022
RPS29 (UniProt P62273) -0.03
RAD50 isoform 2 (UniProt Q92878) 0.024
RAB27A (UniProt P51159) 0.066
RDH14 (UniProt Q9HBH5) 0.044
RANBP6 (UniProt O60518) 0.054
SEC61G (UniProt P60059) 0.013
RNF213, A0A0A0MTC1 0.032
RNF123 (UniProt Q5XPI4) -0.016
RCOR3 isoform 3 (UniProt Q9P2K3) -0.002
RETSAT (UniProt Q6NUM9) -0.016
RDH10 (UniProt Q8IZV5) 0.006
RNF168 (UniProt Q8IYW5) 0.025
SEH1L isoform 1 (UniProt Q96EE3) -0.02
RINT1 (UniProt Q6NUQ1) 0.038
RIC1 (UniProt Q4ADV7) 0.057
SDHA (UniProt P31040) -0.014
RPTOR (UniProt Q8N122) 0.048
RMI2 (UniProt Q96E14) 0.092
RNPS1 (UniProt Q15287) -0.093
RSU1 (UniProt Q15404) 0
RPL36AL (UniProt Q969Q0) 0.011
RNF149 (UniProt Q8NC42) 0.013
RNF170 (UniProt Q96K19) 0.169
RPS9 (UniProt P46781) 0.042
RBSN (UniProt Q9H1K0) -0.032

log2 fold change, active:
RPS6KA1 (UniProt Q15418) 0.553
RIOK1 (UniProt Q9BRS2) 0.358

What follows are targets tested with O=C1NC(=O)C(c2cnc3ccccn23)=C1c1cn2c3c(cc(F)cc13)CN(C(=O)N1CCCCC1)CC2 in the same assay as above.
Method in brief: as §1

log2 fold change, inactive:
RFC3 (UniProt P40938) 0.006
RNF2 (UniProt Q99496) 0.008
RAB6D (UniProt Q53S08) -0.011
RDH11 (UniProt Q8TC12) -0.047
RPS6KA1 (UniProt Q15418) 0.123
RPS29 (UniProt P62273) 0.205
RAD50 isoform 2 (UniProt Q92878) -0.009
RAB27A (UniProt P51159) -0.009
RDH14 (UniProt Q9HBH5) 0.004
RANBP6 (UniProt O60518) 0.041
SEC61G (UniProt P60059) 0.232
RNF213, A0A0A0MTC1 0.007
RNF123 (UniProt Q5XPI4) -0.002
RCOR3 isoform 3 (UniProt Q9P2K3) -0.01
RETSAT (UniProt Q6NUM9) 0.058
RDH10 (UniProt Q8IZV5) -0.042
RNF168 (UniProt Q8IYW5) -0.046
SEH1L isoform 1 (UniProt Q96EE3) -0.008
RINT1 (UniProt Q6NUQ1) 0.034
RIC1 (UniProt Q4ADV7) -0.06
SDHA (UniProt P31040) -0.028
RPTOR (UniProt Q8N122) 0.012
RMI2 (UniProt Q96E14) 0.041
RIOK1 (UniProt Q9BRS2) -0.02
RNPS1 (UniProt Q15287) -0.012
RSU1 (UniProt Q15404) 0.034
RPL36AL (UniProt Q969Q0) 0.131
RNF149 (UniProt Q8NC42) 0.015
RPS9 (UniProt P46781) 0.002
RBSN (UniProt Q9H1K0) -0.026
